Measurements as given in ChEMBL document CHEMBL5308504, “Tm Shift (DSF) assay results for EUbOPEN Chemogenomics Library” (2023).
Where “and” joins values, the source holds several entries; their conditions need not be identical. Equal values may be shown once.

Tests used:
[1] = target: Bromodomain-containing protein 4 (Homo sapiens) (UniProt O60885); conditions: Compound concentration 20.0 uM, Protein concentration 2.0 uM, Result type QC Liability
[2] = target: T1, Transcription intermediary factor 1-alpha (Homo sapiens) (UniProt O15164); conditions: Compound concentration 20.0 uM, Protein concentration 2.0 uM, Result type QC Liability
T1 sequence (whole entry): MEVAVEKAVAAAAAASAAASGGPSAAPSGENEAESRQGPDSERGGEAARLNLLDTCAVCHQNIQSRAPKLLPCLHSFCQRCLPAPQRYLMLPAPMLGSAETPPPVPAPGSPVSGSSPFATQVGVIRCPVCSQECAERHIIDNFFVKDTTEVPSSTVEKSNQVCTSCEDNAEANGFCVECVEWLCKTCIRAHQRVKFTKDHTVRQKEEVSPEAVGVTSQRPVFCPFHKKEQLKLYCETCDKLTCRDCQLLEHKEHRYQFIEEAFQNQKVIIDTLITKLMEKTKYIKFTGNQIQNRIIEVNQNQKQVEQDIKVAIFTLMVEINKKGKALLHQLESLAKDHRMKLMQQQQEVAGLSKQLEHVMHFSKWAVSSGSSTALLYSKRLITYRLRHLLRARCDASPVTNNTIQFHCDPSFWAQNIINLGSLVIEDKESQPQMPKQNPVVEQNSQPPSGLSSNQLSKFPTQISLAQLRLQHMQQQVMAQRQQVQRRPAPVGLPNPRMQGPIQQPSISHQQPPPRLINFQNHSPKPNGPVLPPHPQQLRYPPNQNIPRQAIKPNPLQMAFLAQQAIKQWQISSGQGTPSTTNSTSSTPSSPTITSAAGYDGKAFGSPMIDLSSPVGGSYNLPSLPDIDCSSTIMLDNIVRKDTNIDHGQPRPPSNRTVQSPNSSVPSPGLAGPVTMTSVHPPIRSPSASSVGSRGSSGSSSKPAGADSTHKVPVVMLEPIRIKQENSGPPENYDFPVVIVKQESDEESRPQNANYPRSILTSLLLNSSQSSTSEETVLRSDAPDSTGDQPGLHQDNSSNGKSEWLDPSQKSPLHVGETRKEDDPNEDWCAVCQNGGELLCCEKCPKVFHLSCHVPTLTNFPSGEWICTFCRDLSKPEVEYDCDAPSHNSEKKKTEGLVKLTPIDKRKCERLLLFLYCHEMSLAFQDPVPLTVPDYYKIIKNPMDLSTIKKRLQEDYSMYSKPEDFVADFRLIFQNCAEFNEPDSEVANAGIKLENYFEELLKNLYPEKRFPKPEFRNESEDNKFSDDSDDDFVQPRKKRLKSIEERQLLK

SMILES | ΔTm [1] | ΔTm [2]
COc1ccc2c(O[C@@H]3C[C@H]4C(=O)N[C@]5(C(=O)NS(=O)(=O)C6(C)CC6)CC5/C=C\CCCCC[C@H](NC(=O)c5ccn(C)n5)C(=O)N4C3)cc(OC(C)C)nc2c1C (stereo partly drawn) | 1.29 °C | 0.91 °C
CN1CCN(c2ccc(/C=C(\C#N)c3ccccc3Br)cc2)CC1 | -4.31 °C | -4.7 °C
C/C(=C\C(=O)Nc1ccccc1C(=O)O)c1ccc2ccccc2c1 | -0.82 °C | 0.61 °C
CCCCC[C@H](O)/C=C/[C@H]1[C@H](O)CC(=O)[C@@H]1CCCCCCC(=O)O | -1.54 °C | 0.28 °C
CCc1nc(C2CCC2)n2nc(-c3ccccc3)[nH]c(=O)c12 | 0.07 °C | 0.37 °C
COc1cc(-c2cc3ncccc3c(O[C@H](C)[C@H]3CNC(=O)C3)n2)cc(OC)c1OC | -1.66 °C and 1.15 °C | 0.28 °C and -2.67 °C
CN(CC(=O)Nc1ccc(F)c(F)c1F)C(=O)c1ccc2c(c1)OCCO2 | -2.94 °C | -2.59 °C
CC(=O)c1ccc2c(c1)/C(=C(/NC1CCN(C)CC1)c1ccc3c(c1)OCO3)C(=O)N2 | -0.52 °C | 0.21 °C
Cc1ncsc1-c1ccc(CNC(=O)[C@@H]2C[C@@H](O)CN2C(=O)[C@@H](NC(=O)CCCCNC(=O)c2ccc(-c3ccc(N4CCN(C)CC4)c(NC(=O)c4c[nH]c(=O)cc4C(F)(F)F)c3)cc2)C(C)(C)C)cc1 | -6.12 °C | -1.25 °C
COc1cc(-c2cn(C)c(=O)c3cnccc23)cc(OC)c1CN(C)C | -0.83 °C | 0.37 °C
COc1cc(-c2cncc(-c3cnn(C4CCNCC4)c3)c2)cc(OC)c1OC | 0.84 °C | -1.81 °C
CNC(=O)c1ccc(C)c(-n2c(C)cc(OCc3ccc(F)cc3F)c(Br)c2=O)c1 | -1.55 °C | -2.58 °C
N#CN1CC[C@H](C(=O)Nc2nc3c(s2)CN(C(=O)CN=[N+]=[N-])CC3)C1 | -0.19 °C | -1.13 °C
COc1cc(C(=O)NC2CCN(C)CC2)ccc1Nc1ncc(C(F)(F)F)c(NCc2ccc(C)cc2N(C)S(C)(=O)=O)n1 | -2.71 °C | -3.38 °C
COc1cc(N[C@@H]2CCCC[C@]2(O)C(F)(F)F)ccc1F | -2.92 °C | -2.59 °C
COc1ccccc1Nc1nc(-c2nn(Cc3c(F)cc(OCCCO)cc3F)c3ccccc23)ncc1OC | -0.6 °C | -1.94 °C
CC1CCN(c2ccnc(NCc3cn(C)cn3)n2)CC1 | -1.06 °C | -0.77 °C

SMILES | ΔTm [1] | ΔTm [2]
CN1CCN(C(=O)c2ccc(N(C)c3ncc(C(F)(F)F)c(N[C@@H]4CCC[C@@H]4C(N)=O)n3)cc2)CC1 | -1.86 °C | 0.25 °C
CC[C@@H]1C(=O)N(C)c2cnc(Nc3ccc(C(=O)NC4CCN(C)CC4)cc3OC)nc2N1C1CCCC1 | 6.02 °C | 0.07 °C
Nc1c(CC(=O)O)cccc1C(=O)c1ccc(Br)cc1 | -0.6 °C | -0.77 °C
CCn1c(=O)c2c(C)c(C(=O)N3CCC(O)CC3)sc2n(CCC(F)(F)F)c1=O | -12.7 °C | 0.23 °C
COc1cc(C)c(S(=O)(=O)N(C)CCOCC(=O)N(C)[C@H]2CCC[C@@H](N3CCN(C)CC3)C2)c(C)c1 | -1.54 °C | 0.17 °C
CNc1oc(-c2cccc3ccccc23)nc1C#N | -3.26 °C | -0.7 °C
COc1cc(C(N)=O)ccc1Nc1ncc2c(n1)N(CCC(C)C)[C@H](C)C(=O)N2C | 6.98 °C | -0.48 °C
CN1CCCN(C(=O)c2cccc(-c3ccc(/C=C4/C(=O)Nc5ccc(Cl)cc54)o3)c2)CC1 | -4.14 °C | -5.43 °C
CC[C@H](CO)Nc1nc(Nc2cccc(-c3ccccn3)c2)c2ncn(C(C)C)c2n1 | -1.32 °C | -3.54 °C
O=C1NC(=NCc2cccs2)SC1=Cc1ccc2ncccc2c1 | 0.38 °C | -1.13 °C
Cc1cc2c(-c3ccco3)cnc(N[C@@H]3CCN(C)C[C@H]3C(=O)NC3CCCCC3)c2[nH]c1=O | 13.3 °C | -4.37 °C
Cn1cc(-n2cnc3c(NCc4nc5cc(Cl)c(Cl)cc5[nH]4)nc(N4CCOCC4)nc32)cn1 | 0.71 °C | -0.85 °C
COc1cc(C(=O)NCCOCCOCCOCCC(=O)Nc2cccc3c2C(=O)N(C2CCC(=O)NC2=O)C3=O)ccc1Nc1ncc(C(F)(F)F)c(Oc2cccc3c2C(=O)CC3)n1 (stereo not drawn) | -4.34 °C | 0.52 °C
CN(C)CCCNc1ccnc(Nc2cccc(Cl)c2)n1 | -2.63 °C | -4.21 °C
COC(=O)c1ccc2c(c1)NC(=O)/C2=C(\Nc1ccc(-c2nccn2C)cc1)c1ccccc1 | -1.87 °C | -3.33 °C
COCCNC1CCC(Nc2cc(-c3csc(NCC4(C#N)CCOCC4)n3)c(Cl)cn2)CC1 (stereo not drawn) | -0.18 °C | -2.77 °C
CO[C@H]1CC[C@H](N(c2cc(F)c(Oc3ncc(Cn4nccn4)cc3C(F)(F)F)cc2C(=O)O)C(=O)[C@H]2CC[C@H](C)CC2)CC1 | 0.94 °C | -0.09 °C
